The text below walks through data of PubChem BioAssay (NCI).

About 83,000 compounds went through this panel and 20% of them were active in at least one assay; those are over-represented in the sample as a whole.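 A percent growth of 40 corresponds to 60% growth inhibition; 0 means no net growth; -100 means all cells died. Active threshold: below 10.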 Calls of active or inactive are those of the source.

This test concerns MDA-MB-468 breast. Kind of test: NCI-60 one-dose screen, 48 h (100 = growth as untreated, 0 = no growth, -100 = all killed). Particulars: 10 µM unless noted.
For the compound `C#CCn1cnc2cnc(Nc3cccc(NC(=O)C=C)c3)nc21`, the growth is 55.1% [6.25 µM] (inactive).

`CCOC(=O)C1=C(CCl)N(C)C(=O)NC1c1ccc2c(c1)OCO2` (stereo not given): the growth was 24.1% (inactive).

`Cc1cc(N2CCN(C)CC2)nc(N(CCNc2ccnc3cc(Cl)ccc23)Cc2ccco2)n1`: the growth is 37.5% (inactive).

Regarding `COc1ccc(-c2csc(NC(=O)c3cc(O)c(O)c(O)c3)n2)cc1`, the growth was 78.6% (inactive).

For the compound `CCN(CC)CCCC(C)Nc1cnc(C(=O)Nc2cccc3ccc(OC)nc23)cn1` (stereo not given), the growth was 79.1% (inactive).

On to `COC(=O)/C=C1/SC(=Nc2ccc(C)cc2)N(CCc2c[nH]c3ccc(O)cc23)C1=O`, for which the growth is 48% (inactive).

For `NC(CSC(c1ccccc1)(c1ccccc1)c1ccccc1)C(=O)NCC(=O)O` (stereo not given), the growth is 55% (inactive).

Take `O=C(/C=C/c1cccc(O)c1)c1cccc(-n2cc(-c3ccccc3)[nH]c2=O)c1`: the growth was 73.4% (inactive).

As for `O=C1Cc2cc(CCN3CCN(CCOCCO)CC3)c(Cl)cc2N1Cc1ccc(-c2ccccc2-c2nn[nH]n2)cc1`, the growth is 82.7% (inactive).

For the compound `O/N=C1\c2ccccc2-c2ccc(F)cc21`, the growth is 9.23% (active).

On to `O=C(Cn1ccc2ccccc21)Nc1ccc(-c2nc3ccccc3s2)cc1`, for which the growth is -50.2% (active).

For the compound `CN(C)c1ccc(C(=S)c2ccc(N(C)C)cc2)cc1`, the growth was -12.3% (active).

Turning to `COc1ccc2c(c1)c(-c1cc(N)n3nc(-c4cn(C)c5ccc(OC)cc45)cc3n1)cn2C`, the growth was 142% (inactive).

Take `c1ccc2c(c1)Nc1ccncc1S2`: the growth is 107% (inactive).

Take `CC1=C(C#N)C(C)(C)C(C#N)=C(C)N1`: the growth is 98.6% (inactive).

On to `COc1ccc(-c2nc(SCC(=O)c3ccc(Br)cc3)[nH]c(=O)c2C#N)cc1`, for which the growth was 100% (inactive).

With `COC(=O)CCC1=C(C)C2=NC1=CC1=NC(=CC3=NC(=Cc4[nH]c(/c(=C(/C)O)c4C)=C2)C(C(C)=O)=C3C)C(C)=C1CCC(=O)OC`, the growth is 108% (inactive).

`O=C(c1ccccc1)C1CCC1`: the growth was 110% (inactive).

In the case of `Oc1ccccc1-c1nnc(SCc2ccc(O)c3ncccc23)n1-c1ccccc1`, the growth was 0.833% (active).

As to `COCCOc1cc2ncnc(N3CCN(c4ncc(S(=O)(=O)N5CCCCC5)cn4)CC3)c2cc1OCCOC`, the growth is 75.3% (inactive).

For `CCc1cccc(CC)c1N1C(=O)C=CC1=O`, the growth was 34.7% (inactive).

As to `O=C1c2ccccc2CCc2ccccc21`, the growth was 95.2% (inactive).

Turning to `CS(=O)(=O)c1ccc(-c2nn(-c3ccccc3)cc2/C=N/NC(=O)c2ccncc2)cc1`, the growth was 99% (inactive).

With `CN[C@@]12CC3(C=CC(=O)C=C3)O[C@]1(Cc1ccc(OC)cc1)N(C)C(=O)N2`, the growth was 23.7% (inactive).

As to `CCOC(=O)c1c(NC(=O)c2cccc(C(F)(F)F)c2)sc2cc(O)ccc12`, the growth is 85.4% (inactive).

Turning to `Cn1cnc([N+](=O)[O-])c1Sc1nnc(-c2ccccc2)c(-c2ccccc2)n1`, the growth was 64.8% (inactive).

For `CCOC(=O)c1nc(Nc2ccc(NC(=O)Nc3ccc(F)cc3)cc2)c2ccccc2n1`, the growth was 80.3% (inactive).

With `O=C(NNc1ccc(-c2ccccc2)nn1)c1ccc(F)cc1`, the growth was 98.2% (inactive).

Turning to `COc1ccc(CN2C(=O)/C(=C\C(=O)c3ccc(OCCN4CCCC4)cc3)c3ccccc32)cc1`, the growth is 49.3% (inactive).

Consider `CC(=O)c1ccc(NS(=O)(=O)c2cccc(C(=O)Nc3ccc(Br)cc3)c2)cc1`, for which the growth was 15.3% [25 µM] (inactive).

For the compound `CC1(C)N=C(N)N=C(N)N1c1ccc(S(=O)(=O)Nc2nccs2)cc1`, the growth was 103% (inactive).

Take `NS(=O)(=O)c1ccc(Nc2nc(N/N=C/c3ccc(F)cc3)nc(Nc3ccccc3)n2)cc1`: the growth was 54.1% (inactive).

`COc1cc(-c2csc(NC(=O)Nc3ccc(Cl)cc3)n2)cc(OC)c1OC`: the growth was 13.5% (inactive).

As to `CC1(c2ccccc2)OC1C(=O)O` (stereo not given), the growth is 99.2% (inactive).

Take `CCCCCCNC(=O)Oc1ccc(/C(=C(/C)c2ccccc2)c2ccc(OCCN3CCCCCC3)cc2)cc1`: the growth was 9.72% (active).

As for `Cc1c2ccccc2c(C)c2c1ccc1ccccc12`, the growth is 20.5% (inactive).

As for `CN1CCN(Cc2ccc(NC(=O)c3cncc(C#Cc4cnc5ccc(OC6CCOCC6)nn45)c3)cc2C(F)(F)F)CC1`, the growth is -62.5% (active).

With `NC(N)=Nc1ccc(S(=O)(=O)O)cc1`, the growth was 114% (inactive).

For `CCCCCCCn1cc2c(N[C@H](C)c3ccccc3)ncnc2n1`, the growth was 119% (inactive).

For `Nc1ccccc1-c1n[nH]c(=O)[nH]c1=O`, the growth is 135% (inactive).
